Shown is part of a subset that was picked to be rich in hits.
TTR transcr act: increases transthyretin transcription. SH-SY5Y TTR promoter Gaussia luciferase, luminescence; 100% = recombinant luciferase protein wells. 92,000 tested, 1.3% active. activation, % at 16.7 µM. AID 1117267;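 active = activation above the mean of all tested compounds plus 3 SD, cut at about 9.5% in these data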;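 note: cells exposed to compounds for one day before reading; 0% = median of all test compound wells on the plate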
TTR inh HuH7: counter-screen for TTR activators: TTR transcription inhibitors in HuH7 cells; 1,100 tested, 4% active; inhibition, % at 16.7 µM; shares compounds with TTR transcr act; HuH7 TTR promoter-Gaussia luciferase reporter, luminescence;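 active = average inhibition above the solvent-only control wells' mean plus 3 SD, cut at about 15% in these data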;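 note: 0% = cells with DMSO only and 100% = cells with inhibitor control FD; inhibitors lower well luminescence so higher value means more inhibition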
TTR act confirm: confirmation of human transthyretin transcription activators. activation, % at 16.7 µM. shares compounds with TTR transcr act. 1,100 tested, under 10 active. SHSY5Y TTR promoter Gaussia luciferase, luminescence; 100% = purified Lucia enzyme wells, no cells;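 active = mean activation above a set limit taken from the earlier primary screen, cut at about 11% in these data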;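 note: 0% = DMSO-treated cells and 100% = recombinant Lucia luciferase without cells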
* = called active by the depositor.

For COC(=O)[C@]12C[C@H](CC(=O)NCc3ccccc3)C(=O)N(CCc3ccc(OC)c(OC)c3)C1=C[C@H](C(C)C)O[C@@H]2C1CC1 the results were TTR transcr act 0.
Screening CC(=O)c1ccc(NC(=O)Nc2sc(NS(=O)(=O)c3ccccc3)nc2C)cc1 returned TTR transcr act 30*, TTR inh HuH7 -6 and TTR act confirm 2.
`C[C@H]1C2CC(OC(=O)Nc3ccccc3C(F)(F)F)C(C2)[C@H]2CCCCN21` (some centres undefined) gave TTR transcr act 0.
Screening COc1cc(F)c(S(=O)(=O)N2CCCN(S(=O)(=O)c3cccc(N)c3)CC2)c(F)c1 returned TTR transcr act 1.
`CCCSc1nnc(NC(=O)c2ccco2)s1` gave TTR transcr act 2.
Screening COC(=O)[C@@]12CCCCC3=C1N(CCC3)C(=O)[C@H]2CC(=O)NCc1cccc(C(F)(F)F)c1 returned TTR transcr act 1.
Cc1cccc(NC(=S)N2CCN(c3ccc(F)cc3)CC2)c1 was read as TTR transcr act 11*, TTR inh HuH7 -1 and TTR act confirm 0.
Screening COC(=O)[C@@H]1N=C(c2ccc(OC)cc2)O[C@]12C(=O)N(Cc1cn(-c3ccccc3)nn1)c1cccc(Cl)c12 returned TTR transcr act 0.
For CCCn1c(SCC(=O)N2CCc3ccccc32)nnc1-c1ccco1 the results were TTR transcr act -2.
For Cc1cccc(Nc2nc(N)c([N+](=O)[O-])c(N3CCN(C)CC3)n2)c1 the results were TTR transcr act 1.
Screening O=C(OCC#CCSc1nnc(-c2cccc3ccccc23)o1)c1ccc(F)cc1F returned TTR transcr act -1.
Screening CSc1nc(NCC(C)C)nc(N2CCOCC2)n1 returned TTR transcr act 15*, TTR inh HuH7 -3 and TTR act confirm 0.
`O=C(CCCc1ccccc1)N1CCN(C2CCCCC2)CC1` gave TTR transcr act 1.
For O=S(=O)(c1cc(Cl)ccc1Cl)N1CCC2(CC1)OCCO2 the results were TTR transcr act 12*, TTR inh HuH7 -6 and TTR act confirm -1.
CCOC(=O)C1=C(C)NC(C)=C(C(=O)OCC)C1c1ccco1 was read as TTR transcr act 0.
COC(=O)c1cccc(Cn2ccc3ccc(-c4ccc5ccn(C(=O)c6ccccc6)c5c4)cc32)c1 was read as TTR transcr act 0.
c1ccc2c(CSc3ncnc4nc[nH]c34)cccc2c1 was read as TTR transcr act 1.
Screening COc1ccc2cc3c(N)nn(C(=O)c4ccc(Cl)c([N+](=O)[O-])c4)c3nc2c1 returned TTR transcr act -1.
For CCC1(C)Cc2ccccc2C(=S)N1 (centres undefined) the results were TTR transcr act 9.7*, TTR inh HuH7 -5 and TTR act confirm 0.
For Cc1ccc(-n2nc3ccc(NC(=O)c4ccc5c(c4)OCO5)cc3n2)cc1 the results were TTR transcr act 1.
O=C(c1ccc(F)cc1)C1CCN(c2ncnc3sccc23)CC1 was read as TTR transcr act -5.
Screening O=C(COC(=O)c1cc(Br)ccc1O)NNC(=O)c1ccc([N+](=O)[O-])cc1 returned TTR transcr act -2.
Screening O=C(N[C@@H](Cc1ccccc1)C(=O)NCP(=O)(O)OC(Cc1ccccc1)C(=O)O)OCc1ccccc1 (some centres undefined) returned TTR transcr act 0.
Screening CC(C)c1cc(-c2n[nH]c(=S)n2Cc2ccccc2)cs1 returned TTR transcr act 11*, TTR inh HuH7 -2 and TTR act confirm -1.
Screening COc1ccc(Cn2ccc3ccc(-c4ccc5ccn(C(=O)C6CCC6)c5c4)cc32)cc1 returned TTR transcr act 1.
For Cc1cc(C)n(C(C)CC(=O)N2CCc3ccccc32)n1 (centres undefined) the results were TTR transcr act 1.
`Cc1c(C(=O)N2CCN(S(=O)(=O)c3ccccc3)CC2)oc2ccc(Br)cc12` gave TTR transcr act 31*, TTR inh HuH7 -19 and TTR act confirm 0.
For O=C(CCc1nnc(CCCc2ccccc2)o1)N1CCCCCC1 the results were TTR transcr act -1.
`Cc1cccc(N2CCN(C(=O)N3CCOCC3)CC2)c1C` gave TTR transcr act 1.
Screening CCOC(=O)NNC1CC(=O)N(c2ccccc2)C1=O (centres undefined) returned TTR transcr act 2.
CCOC(=O)[C@@]12CCC3=C1N(CCC3)C(=O)[C@H](CC(=O)NCCc1ccccc1OC)C2 was read as TTR transcr act -1.
Screening CCOC(=O)N/N=C\c1sccc1C returned TTR transcr act -1.
`CCOC(=O)C1CCCN(Cc2cc(OC)c(O)c(OC)c2)C1` (centres undefined) gave TTR transcr act 25*, TTR inh HuH7 -11 and TTR act confirm 0.
Screening O=C(Cc1ccccc1)NN1C(=O)C2C(C1=O)C1C=CC2C12CC2 (centres undefined) returned TTR transcr act -1.
For Cc1ccc(CN2CCCCC(NC(=O)Nc3ccccc3)C2=O)cc1 (centres undefined) the results were TTR transcr act -2.
Screening CCOC(=O)C1CCN(S(=O)(=O)c2ccc3[nH]c(=O)oc3c2)CC1 returned TTR transcr act 1.
For O=C(Nc1ccc(N2CCN(C(=O)c3ccc(Cl)cc3)CC2)cc1)c1ccc2c(c1)OCCO2 the results were TTR transcr act -6.
O=C(NCc1cccc(Cl)c1)O[C@H]1CC[C@@]23CCCN2C(=O)CCC[C@H]3C1 was read as TTR transcr act -2.
`CN(C)[C@@H]1CCN(c2cccc3c2S(=O)(=O)N2CC[C@@H](C2)O3)C1` gave TTR transcr act 1.
For Cc1ccc([C@@H]2CC=C(C(=O)O)[C@H](c3ccccc3)N2S(=O)(=O)c2ccc(C)cc2)cc1 the results were TTR transcr act -1.
For CCN1CCN(c2nc(-c3ccccn3)nc3ccccc23)CC1 the results were TTR transcr act 11*, TTR inh HuH7 0 and TTR act confirm -1.
`CCCCCCCCN1C(=O)[C@@H](CC(=O)N2CCN(C(=O)c3ccco3)CC2)C[C@@]2(C(=O)OC)C1=C[C@H](C(C)C)O[C@@H]2C1CC1` gave TTR transcr act -2.
Screening Cc1ccccc1CN1CCCCC(NC(=O)c2c(F)cccc2F)C1=O (centres undefined) returned TTR transcr act 3.
`CCOC(OCC)P(=O)(CNC(c1ccccc1)(c1ccccc1)c1ccccc1)OCC` (centres undefined) gave TTR transcr act 4.
For Cc1c(-c2ccc(Cl)cc2)[n+](=O)c2c(n1[O-])CCCC2 the results were TTR transcr act 0.
For O=C(Nc1nc2ncccn2c1-c1ccc(F)cc1)c1ccccc1 the results were TTR transcr act -1.
For COC(=O)Cn1c(=NC(=O)c2ccc(OC)c(OC)c2)sc2cc(OC)ccc21 the results were TTR transcr act 12*, TTR inh HuH7 -2 and TTR act confirm 0.
For O=S1(=O)c2c(cccc2N2CCC[C@@H]2CO)O[C@@H]2CCN1C2 the results were TTR transcr act 0.

Screening results (PubChem BioAssay)
